Among the data in PubChem BioAssay (EPA / NIEHS) are outcome and AC50 values, retold here.

Some structures have more than one record in an assay (separate samples or runs), and their calls can disagree. The source made the active and inactive calls. Rule for the calls: active = hit-call score of the fitted dose curve at least 0.9, where 1 is the maximum; inactive = score below 0.9.

One may read the AC50 as the midpoint of the concentration-response curve, whichever way the signal moves.

The nature of the assay: CCTE_Shafer_MEA_dev_correlation_coefficient_mean: CCTE's Neural Network Formation Assay for Mean Correlation Coefficient, Shafer Lab (AID 2284093).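 For AC50: well mean pairwise spike train correlation integrated as AUC over recording days 5 to 12.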 As for the experimental part: CCTE_Shafer_MEA_dev assay is conducted using Axion Biosystems 48 well microelectrode array (MEA) plates and Maestro recording system. Each well of the MEA plate contains a grid of 16 microelectrodes embedded in the culture surface. Electrically active cells, such as neurons, can be cultured over the electrodes, and electrical activity in these cells can be recorded extracellularly. The spontaneous firing of neurons is captured from each electrode on a microsecond timescale providing both temporally and spatially precise data. […] The CCTE_Shafer_MEA_dev assay uses primary cultures of rat cortical neurons. Recordings are made on days post-plating 5, 7, 9 and 12. As these cultures mature over time, neural networks develop functional activity and form cohesive networks in which electrical activity can be highly coordinated. CCTE_Shafer_MEA_dev_correlation_coefficient_mean is 1 of 19 assay components of the CCTE_Shafer_MEA_dev assay. It measures the correlation coefficent of spikes (action potential firings) between every pair of electrodes in a well during a recording in a microelectrode array (MEA) using Axion Biosystems Maestro 768 channel amplifier with the AxIS adaptive spike detector. The pairwise correlations are averaged across active electrodes to report a well-mean value. To collapse across multiple recordings made on days post-plating 5, 7, 9 and 12, the trapezoidal area-under-the-curve of the component is calculated.Data from the assay component CCTE_Shafer_MEA_dev_correlation_coefficient_mean was analyzed into 1 assay endpoint. This assay endpoint, CCTE_Shafer_MEA_dev_correlation_coefficient_mean, was analyzed in the negative analysis fitting direction relative to DMSO as the negative control and baseline of activity. Using a type of functional reporter, gain or loss-of-signal activity can be used to understand electrical activity.
On the day prior to culture, each well was coated thoroughly with 150 uL of 0.05% polyethyleneimine (PEI, Sigma Cat P3143) in 50 mM HEPES (Sigma Cat H7523) at a pH of 8. The plate was incubated at 37C for one hour. PEI was rinsed out with 500 uL of sterile water three times. Plates were stored at 4C until the day of culture. This culture was plated at a seeding density of 1.5 x 10^5 cells/well on a 48-well MEA plate, prepared as described above. Cells were administered via a 25 uL media/laminin ([…]; Sigma Cat L2020-1MG) drop directly onto the microelectrode array, as adding the cells with the laminin results in better attachment than pre-coating with laminin. After 2 hours, an additional 475 uL of cortical media was added and the cells returned to the incubator. Exposure starts at day 0 of plating and is continued over twelve days of network development until the experiment is terminated. Cells are fed with fresh medium on DIV 5 and 9, following the recordings on those days. The entire volume of media in the well is exchanged and any vehicle or compound treatment is renewed. Complete details are found in OP-NHEERL/ISTD/SBB/TJS/2015-03-r0 (available on request, email shafer.tim@epa.gov). Measurement of the electrical activity is non-invasive, and recordings can be made from the same plate over multiple different days of the culture. In cortical neurons, this allows for the measurement of extracellular action potentials over the period during which networks form in the MEA plate.
With `CC(=O)[O-].[Tl+]`, the molecule was classed as inactive.

In the case of `c1ccc2c(c1)cc1ccc3cccc4ccc2c1c34`, the molecule was called inactive.

Consider `O=C(O)CNCP(=O)(O)O`, for which the result was inactive.

As for `CP(=O)(O)CC[C@H](N)C(=O)O`, the molecule was classed as inactive.

For `NCCc1cc(O)c(O)cc1O`, the concentration at half-maximal activity (AC50) was 5.28 µM (active).

As to `O.O.O.O.O.[Cd+2].[Cd+2].[Cl-].[Cl-].[Cl-].[Cl-]`, the half-maximal activity concentration (AC50) is 0.246 µM (active).

Regarding `Cn1nc(C(F)(F)F)c(CS(=O)(=O)C2=NOC(C)(C)C2)c1OC(F)F`, the concentration at half-maximal activity (AC50) was 32.7 µM (active).

For `CCOP(=O)(OCC)OC(Cl)C(Cl)(Cl)Cl` (stereo not given), the concentration at half-maximal activity (AC50) was 1.13 µM (active).

`C[n+]1ccc(-c2cc[n+](C)cc2)cc1`: the concentration at half-maximal activity (AC50) is 1.63 µM (active).

On to `CCOP(=S)(OCC)SCS(=O)C(C)(C)C` (stereo not given), for which the outcome was inactive.

Take `C#CCN(C)[C@H](C)Cc1ccccc1`: the molecule was called inactive.

With `CC1CCCC1.[C-]#[O+].[C-]#[O+].[C-]#[O+].[Mn]`, the molecule was called inactive.

For `CC1(C)[C@H](C=C(Cl)Cl)[C@@H]1C(=O)O[C@@H](C#N)c1cccc(Oc2ccccc2)c1`, the AC50 was 4.79 µM (active).

With `O=[As]O`, the AC50 is 0.996 µM (active).

Take `CC(=O)[O-].CC(=O)[O-].O.O.O.[Pb+2]`: the AC50 is 19.7 µM (active).

`CP(=O)(O)CCC(N)C(=O)O` (stereo not given): the molecule was called inactive.

For `CC1(C)[C@H](C=C(Cl)Cl)[C@H]1C(=O)OCc1c(F)c(F)cc(F)c1F`, the AC50 is 10.7 µM (active).

Regarding `COC(=O)[C@H]1[C@@H](OC(=O)c2ccccc2)C[C@@H]2CC[C@H]1N2C`, the molecule was called inactive.

In the case of `C=CCN1CC[C@]23c4c5ccc(O)c4O[C@H]2C(=O)CC[C@@]3(O)[C@H]1C5`, the molecule was called inactive.

For `CCCCC(CC)COC(=O)c1cc(Br)c(Br)c(Br)c1Br` (stereo not given), the AC50 is 18.8 µM (active).

With `[Cd+2].[Cl-].[Cl-]`, the AC50 is 0.609 µM (active).

Regarding `Cc1ccc(OP(=O)(Oc2ccc(C)cc2)Oc2ccc(C)cc2)cc1` (tested in a mixture with another compound), the result was inactive.

Take `CC1(C)C(C=C(Cl)Cl)C1C(=O)O[C@H](C#N)c1cccc(Oc2ccccc2)c1` (stereo not given in full): the half-maximal activity concentration (AC50) was 4.48 µM (active).

Turning to `c1ccc2cc3c(cc2c1)-c1cccc2cccc-3c12`, the result was inactive.

Turning to `CC1(C)C(C=C(Cl)c2ccc(Cl)cc2)C1C(=O)OC(C#N)c1ccc(F)c(Oc2ccccc2)c1` (stereo not given), the half-maximal activity concentration (AC50) was 12.8 µM (active).

`CC1(C)[C@H](C(=O)O[C@H](C#N)c2cccc(Oc3ccccc3)c2)[C@@H]1C=C(Br)Br`: the concentration at half-maximal activity (AC50) was 2.04 µM (active).

As to `[CH3][Hg][Cl]`, the AC50 is 0.306 µM (active).

`[CH3][Sn]([CH3])[CH3]`: the AC50 was 0.222 µM (active).

Take `CNC(=N[N+](=O)[O-])NCC1CCOC1` (stereo not given): the molecule was called inactive.

On to `Brc1ccc(Oc2cc(Br)c(Br)cc2Br)c(Br)c1`, for which the concentration at half-maximal activity (AC50) was 10 µM (active).

Consider `CCOP(=O)(O)OCC` (tested in a mixture with another compound), for which the molecule was called inactive.

In the case of `C[C@H](N)Cc1ccccc1`, the outcome was inactive.

As to `CN1C(=O)CN=C(c2ccccc2)c2cc(Cl)ccc21`, the molecule was called inactive.

In the case of `CCOP(=O)(OCC)SCSCC`, the call was inactive.

Consider `COP(=O)(OC)SCN1C(=O)c2ccccc2C1=O`, for which the molecule was classed as inactive.

For the molecule `C[n+]1ccc(-c2ccccc2)cc1`, the AC50 was 8.7 µM (active).

Take `CCC[CH2][Sn]([CH2]CCC)([CH2]CCC)[O][Sn]([CH2]CCC)([CH2]CCC)[CH2]CCC`: the AC50 was 0.0335 µM (active).

For `C/C(=C/C=C/[C@@H](C)C(=O)O)[C@H]1CN[C@H](C(=O)O)[C@H]1CC(=O)O`, the AC50 is 1.56 µM (active) and the molecule was called inactive.

As for `CC1(C)[C@@H](C=C(Cl)Cl)[C@@H]1C(=O)O[C@@H](C#N)c1ccc(F)c(Oc2ccccc2)c1`, the AC50 is 5.16 µM (active).
